Several values for one entry are separate records, joined by “and”; a condition that tells them apart may be missing. Equal entries are not always repeated. Records with an inconclusive call do not appear. The source holds several records for some structures; these can differ, active in one and inactive in another. Activity calls are given as the source filed them. Unless noted, calls come from the whole dose curve; as a rule, active = well fitted curve in the direction sought with a large enough effect; inconclusive = small, poorly fitted or top-dose-only effect, or another doubt; inactive = no such curve, though single readings can be large; an effect the other way counts as inactive or inconclusive.
How the values were obtained:
[1] = P-glycoprotein substrates identified in KB-3-1 adenocarcinoma cell line, qHTS therapeutic library screen (AID 1346986); conditions: KB-3-1 parental cells viability, CellTiter-Glo, 72 h; at 44.5 µM (top of the series); note: nearly all actives have a fitted effect of over 60% in size
How it was run: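 Viability read by CellTiter-Glo after 72 h compound exposure in dose-response of KB-3-1 and KB-8-5-11 (P-gp-high) cells. Hits needed AC50 < 10 uM, >50% maximum response and curve class -1.1 to -2.4. Cherry-picks retested ± tariquidar, including pcDNA/MDR-19 HEK-293 pair.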

[2] = P-glycoprotein substrates identified in KB-8-5-11 adenocarcinoma cell line, qHTS therapeutic library screen (AID 1346987); note: nearly all actives have a fitted effect of over 65% in size; note: potency is the fitted concentration of half-maximal effect
How it was run: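 Compounds are pinned in dose-response onto KB-8-5-11 cells (500 cells/well, colchicine-free medium) and left 72 h at 37 degree C. CellTiter-Glo luminescence then yields AC50 values.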

[3] = NS1 protein of Zika virus - qHTS assay to identify small molecule inhibitors in human HEK 293 cells (AID 1347053); note: nearly all actives have a fitted effect of over 55% in size; note: potency is the fitted concentration of half-maximal effect
How it was run: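 In this cell-based screen, HEK 293 cultures received compound for one hour before Zika MR766 at MOI = 0.5. NS1 was quantified 24 hours later by TR-FRET, normalized to virus-free wells and infected wells.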

[4] = qHTS of pediatric cancer cell lines to identify multiple opportunities for drug repurposing: Primary screen for DAOY cells (AID 1347090); note: nearly all actives have a fitted effect of over 55% in size
How it was run: (§1)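 Cell viability, CellTiter-Glo luminescence; 500-1,000 cells/well, 8- or 11-point titration, 48 h compound exposure at 37 degrees C, 5% CO2. Controls: DMSO neutral, bortezomib 2.3 µM final as positive.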

[5] = qHTS of pediatric cancer cell lines to identify multiple opportunities for drug repurposing: Primary screen for SJ-GBM2 cells (AID 1347091); note: potency is the fitted concentration of half-maximal effect
How it was run: as §1

[6] = qHTS of pediatric cancer cell lines to identify multiple opportunities for drug repurposing: Primary screen for A673 cells (AID 1347092); note: nearly all actives have a fitted effect of over 45% in size; note: potency is the fitted concentration of half-maximal effect
How it was run: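 48 h compound exposure, A673, 500-1,000 cells/well, 37 degrees C/5% CO2. MIPE: 11-point, 0.78 nM-46 µM; NPC: 8-point, 0.59 nM-46 µM (final). Readout CellTiter-Glo luminescence after 15 min RT.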

[7] = qHTS of pediatric cancer cell lines to identify multiple opportunities for drug repurposing: Primary screen for SK-N-MC cells (AID 1347093); note: potency is the fitted concentration of half-maximal effect
How it was run: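 Metabolically active cells were quantified by ATP-dependent luminescence (CellTiter-Glo, 15 min at room temperature) following 48 h treatment. Cells had been plated at 500-1,000 per well and settled for 5 h beforehand.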

[8] = qHTS of pediatric cancer cell lines to identify multiple opportunities for drug repurposing: Primary screen for BT-37 cells (AID 1347094); note: potency is the fitted concentration of half-maximal effect
How it was run: (§2)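 Readout: CellTiter-Glo luminescence, 48 h treatment. Controls DMSO (neutral) and bortezomib 2.3 µM final (positive). Potency and efficacy taken from primary-screen concentration-response curves.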

[9] = qHTS of pediatric cancer cell lines to identify multiple opportunities for drug repurposing: Primary screen for NB-EBc1 cells (AID 1347095); note: potency is the fitted concentration of half-maximal effect
How it was run: as §2

[10] = Identifying Small Molecule Inhibitors of Pancreatic Cancer Stem Cells (SN12C, Spheroid) (AID 1259360); conditions: Potency: SN12C spheroid viability; note: potency is the fitted concentration of half-maximal effect
How it was run: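 Endpoint: ATP-based luminescence, 48 h drug exposure. Bortezomib at 9.2 uM final as full-kill control; DMSO vehicle as negative control; activity normalized between vehicle and cell-free wells.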

[11] = Identifying Small Molecule Inhibitors of Pancreatic Cancer Stem Cells (A278, Adherent) (AID 1259361); note: nearly all actives have a fitted effect of over 35% in size
How it was run: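 Pre-formed 14-day tumor spheroids or adherent cells dosed and incubated 48 h, 37C, 5% CO2. Viability assessed by CellTiter-Glo.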

[12] = Identifying Small Molecule Inhibitors of Pancreatic Cancer Stem Cells (Panc1, Adherent) (AID 1259362); conditions: viability; note: potency is the fitted concentration of half-maximal effect
How it was run: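 Cytotoxicity read by CellTiter-Glo luminescence after 48 h compound exposure at 37C; percent activity scaled between DMSO-treated cells and cell-free wells. Spheroid formats used cells pre-formed 14 days in stem cell media on hydrogel.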

[13] = Natriuretic polypeptide receptor (hNpr1) antagonism - Pilot counterscreen GloSensor control cell line (AID 1347045; calls by dose curve)
How it was run: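 Control counterscreen: luciferase cGMP-biosensor HEK293 cells (no Npr1) received compound for 30 min at room temperature after GloSensor substrate loading. Luminescence was measured before and 20 min after soluble guanylyl cyclase activation by 50 uM nitroprusside.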

[14] = target: Atrial natriuretic peptide receptor 1 (Homo sapiens) (UniProt P16066); experiment: Natriuretic polypeptide receptor (hNpr1) antagonism - Pilot screen (AID 1347049; calls by dose curve;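 note: HEK293 cells with hNpr1 and GloSensor cGMP luciferase stimulated by 0.1 nM hNppA; agonist-evoked cGMP luminescence read 20 min after hNppA addition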)
Chain of Atrial natriuretic peptide receptor 1 (Homo sapiens) (P16066 whole entry, looked up): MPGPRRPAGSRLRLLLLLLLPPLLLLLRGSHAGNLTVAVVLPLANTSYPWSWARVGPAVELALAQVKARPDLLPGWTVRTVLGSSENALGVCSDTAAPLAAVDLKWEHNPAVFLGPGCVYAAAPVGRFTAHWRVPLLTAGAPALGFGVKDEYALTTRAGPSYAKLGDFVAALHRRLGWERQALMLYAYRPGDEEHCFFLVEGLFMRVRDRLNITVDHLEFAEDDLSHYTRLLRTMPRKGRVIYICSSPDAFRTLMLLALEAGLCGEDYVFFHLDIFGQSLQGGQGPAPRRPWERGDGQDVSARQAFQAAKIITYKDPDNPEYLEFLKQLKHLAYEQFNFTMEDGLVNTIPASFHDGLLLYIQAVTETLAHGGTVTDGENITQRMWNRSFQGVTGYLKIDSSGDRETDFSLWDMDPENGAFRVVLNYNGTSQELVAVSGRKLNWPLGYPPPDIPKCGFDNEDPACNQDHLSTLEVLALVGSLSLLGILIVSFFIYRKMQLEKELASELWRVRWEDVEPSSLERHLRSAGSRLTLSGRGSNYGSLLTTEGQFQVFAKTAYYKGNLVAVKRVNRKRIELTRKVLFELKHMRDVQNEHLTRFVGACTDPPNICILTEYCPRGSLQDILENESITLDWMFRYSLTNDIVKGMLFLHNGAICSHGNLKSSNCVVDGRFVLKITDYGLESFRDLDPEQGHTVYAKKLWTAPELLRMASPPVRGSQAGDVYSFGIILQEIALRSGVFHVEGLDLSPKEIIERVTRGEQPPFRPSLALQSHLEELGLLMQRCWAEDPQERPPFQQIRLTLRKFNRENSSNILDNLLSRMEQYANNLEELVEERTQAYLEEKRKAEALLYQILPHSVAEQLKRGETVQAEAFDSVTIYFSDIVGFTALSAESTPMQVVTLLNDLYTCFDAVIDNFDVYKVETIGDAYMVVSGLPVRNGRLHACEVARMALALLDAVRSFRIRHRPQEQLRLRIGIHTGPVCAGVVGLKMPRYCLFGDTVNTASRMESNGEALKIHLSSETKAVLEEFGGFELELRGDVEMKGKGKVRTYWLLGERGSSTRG
How it was run: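 Receptor antagonism read as cGMP-dependent luminescence in hNpr1/pGS-40F HEK293 cells: pre-read after 30 min compound exposure, post-read 20 min after hNppA agonist at 0.1 nM final, all at room temperature, protected from light; A-71915 titration as control.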

[15] = target: Atrial natriuretic peptide receptor 2 (Homo sapiens) (UniProt P20594); experiment: Natriuretic polypeptide receptor (hNpr2) antagonism - Pilot subtype selectivity assay (AID 1347050; calls by dose curve)
Chain of Atrial natriuretic peptide receptor 2 (Homo sapiens) (P20594 whole entry, looked up): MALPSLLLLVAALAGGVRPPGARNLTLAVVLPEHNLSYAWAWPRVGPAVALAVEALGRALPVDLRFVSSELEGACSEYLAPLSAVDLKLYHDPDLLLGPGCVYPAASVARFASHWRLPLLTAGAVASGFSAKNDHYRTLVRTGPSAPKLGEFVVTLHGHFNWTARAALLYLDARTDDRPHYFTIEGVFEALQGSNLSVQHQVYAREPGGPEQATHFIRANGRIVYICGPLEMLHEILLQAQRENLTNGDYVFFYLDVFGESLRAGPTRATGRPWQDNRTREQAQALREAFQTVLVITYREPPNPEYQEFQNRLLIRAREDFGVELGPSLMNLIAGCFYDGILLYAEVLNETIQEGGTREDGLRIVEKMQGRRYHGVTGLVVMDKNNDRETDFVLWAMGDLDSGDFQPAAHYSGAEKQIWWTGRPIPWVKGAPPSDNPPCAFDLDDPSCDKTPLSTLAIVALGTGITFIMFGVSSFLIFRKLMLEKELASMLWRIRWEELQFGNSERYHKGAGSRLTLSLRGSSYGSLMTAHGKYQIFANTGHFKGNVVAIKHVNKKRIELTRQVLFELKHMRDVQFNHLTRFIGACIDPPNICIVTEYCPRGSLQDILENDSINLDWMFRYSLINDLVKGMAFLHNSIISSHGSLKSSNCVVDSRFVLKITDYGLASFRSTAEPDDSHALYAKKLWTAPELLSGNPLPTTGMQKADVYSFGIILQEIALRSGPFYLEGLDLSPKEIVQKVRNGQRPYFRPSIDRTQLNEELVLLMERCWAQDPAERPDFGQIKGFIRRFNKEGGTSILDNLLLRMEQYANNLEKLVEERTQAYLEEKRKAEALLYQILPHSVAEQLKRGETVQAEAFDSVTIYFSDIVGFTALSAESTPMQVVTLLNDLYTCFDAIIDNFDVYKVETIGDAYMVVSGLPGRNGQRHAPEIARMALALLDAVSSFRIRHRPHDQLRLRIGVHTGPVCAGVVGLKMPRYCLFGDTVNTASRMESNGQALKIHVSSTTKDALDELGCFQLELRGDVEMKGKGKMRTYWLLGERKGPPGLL
How it was run: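 Antagonist mode: compounds (LOPAC1280, seven 1:5 dilutions) added 30 min before 1 nM hNppC stimulation of hNpr2-HEK293 cGMP-sensor cells; luminescence read before and 20 min after agonist at ambient temperature.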

[16] = target: T1, Tyrosine-protein phosphatase non-receptor type substrate 1 (Homo sapiens) + Leukocyte surface antigen CD47 (Homo sapiens) (UniProt P78324+Q08722); experiment: CD47-SIRPalpha protein protein interaction - LANCE assay qHTS validation (AID 1347057; active = well fitted curve in the direction sought with a large enough effect in the signal ratio, with a control signal flat, not every such curve was filed as active; the % refers to the signal ratio)
T1 sequence (P78324 whole entry, looked up, the tested form may be a part): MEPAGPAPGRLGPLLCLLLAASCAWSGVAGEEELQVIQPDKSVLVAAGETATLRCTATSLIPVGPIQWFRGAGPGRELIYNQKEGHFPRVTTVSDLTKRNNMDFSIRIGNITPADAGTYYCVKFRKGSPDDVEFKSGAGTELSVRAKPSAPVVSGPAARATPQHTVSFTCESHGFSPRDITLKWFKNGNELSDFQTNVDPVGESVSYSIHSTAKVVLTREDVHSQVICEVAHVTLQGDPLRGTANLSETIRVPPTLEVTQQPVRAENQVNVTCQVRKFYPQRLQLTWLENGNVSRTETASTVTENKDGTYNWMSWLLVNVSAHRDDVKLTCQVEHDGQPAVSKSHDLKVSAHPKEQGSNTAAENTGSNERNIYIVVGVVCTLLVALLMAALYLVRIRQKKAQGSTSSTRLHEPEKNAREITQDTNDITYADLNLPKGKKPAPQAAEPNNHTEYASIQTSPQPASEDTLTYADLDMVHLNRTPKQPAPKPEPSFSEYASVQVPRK
T1 sequence (Q08722 whole entry, looked up, the tested form may be a part): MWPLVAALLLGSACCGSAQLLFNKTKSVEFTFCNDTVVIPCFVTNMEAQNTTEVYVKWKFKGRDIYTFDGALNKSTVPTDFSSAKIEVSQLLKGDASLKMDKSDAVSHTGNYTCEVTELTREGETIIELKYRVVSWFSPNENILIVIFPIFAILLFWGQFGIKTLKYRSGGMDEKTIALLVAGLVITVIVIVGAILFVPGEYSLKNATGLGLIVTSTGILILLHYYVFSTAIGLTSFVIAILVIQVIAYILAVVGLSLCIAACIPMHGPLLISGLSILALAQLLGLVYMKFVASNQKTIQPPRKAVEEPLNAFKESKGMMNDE
How it was run: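 Inhibition of soluble CD47/SIRPalpha ectodomain association by titrated compounds, measured as 665/615 nm time-resolved FRET ratio after sequential 30 min room-temperature incubations.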

[17] = target: T1, Tyrosine-protein phosphatase non-receptor type substrate 1 (Homo sapiens) + Leukocyte surface antigen CD47 (Homo sapiens); experiment: CD47-SIRPalpha protein protein interaction - HTRF assay qHTS validation (AID 1347058; active = well fitted curve in the direction sought with a large enough effect in the signal ratio, not every such curve was filed as active; the % refers to the signal ratio)
How it was run: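 Soluble extracellular domains (6His-CD47, Avi-tag-biotinylated SIRPalpha) in PBS pH 7.4 with 0.05% IGEPAL CA-630. Compounds were preincubated 30 min at RT with CD47 and anti-His-Eu, then SIRPalpha and SAV-XL665 were added. TR-FRET 665/615 ratio.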

[18] = target: T1, Tyrosine-protein phosphatase non-receptor type substrate 1 (Homo sapiens) + Leukocyte surface antigen CD47 (Homo sapiens); experiment: CD47-SIRPalpha protein protein interaction - Alpha assay qHTS validation (AID 1347059);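 note: bead proximity luminescence from CD47 binding SIRPalpha after compound preincubation with SIRPalpha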
How it was run: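 AlphaScreen signal between CD47-His (12.5 nM) and biotin-SIRPalpha (25 nM) soluble extracellular domains, bead-captured via Ni-NTA and streptavidin. Compounds, in 7-point titrations, met SIRPalpha 30 min before CD47; PBS pH 7.4 with 0.05% IGEPAL.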

[19] = target: Parathyroid hormone/parathyroid hormone-related peptide receptor (Homo sapiens) (UniProt Q03431); experiment: qHTS for PTHR1 Agonists: Optimization Screen against the NCGC LOPAC library (AID 1347079);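 note: GloSensor cAMP luminescence in HEK-293 GP2 cells expressing human PTHR1 with IBMX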
Chain of Parathyroid hormone/parathyroid hormone-related peptide receptor (Homo sapiens) (Q03431 whole entry, looked up): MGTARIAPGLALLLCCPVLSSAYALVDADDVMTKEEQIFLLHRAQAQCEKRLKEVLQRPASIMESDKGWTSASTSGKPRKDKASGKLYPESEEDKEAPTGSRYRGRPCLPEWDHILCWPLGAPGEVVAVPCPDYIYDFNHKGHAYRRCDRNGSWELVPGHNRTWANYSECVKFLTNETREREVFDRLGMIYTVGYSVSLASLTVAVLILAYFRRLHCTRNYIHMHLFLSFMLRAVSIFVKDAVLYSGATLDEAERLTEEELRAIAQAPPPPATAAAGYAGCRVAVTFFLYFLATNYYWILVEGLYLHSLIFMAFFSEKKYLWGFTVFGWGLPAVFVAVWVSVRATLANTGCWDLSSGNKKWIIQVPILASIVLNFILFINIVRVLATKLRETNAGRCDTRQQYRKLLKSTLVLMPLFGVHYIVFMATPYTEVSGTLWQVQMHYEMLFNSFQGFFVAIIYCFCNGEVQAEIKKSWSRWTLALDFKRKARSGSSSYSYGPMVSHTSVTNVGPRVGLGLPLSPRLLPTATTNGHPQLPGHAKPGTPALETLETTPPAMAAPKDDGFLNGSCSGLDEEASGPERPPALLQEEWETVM
How it was run: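 HEK-293 GP2 cells, PTHR1 + GloSensor cAMP; 3000 cells/well, o/n. Luciferin + IBMX 0.5mM each (stock), 1 hr 37C. Cpd titration, 1 hr 37C. Lum after 15 min RT. Ctrl M-PTH(1-15) top 10uM.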

[20] = qHTS of pediatric cancer cell lines to identify multiple opportunities for drug repurposing: Primary screen for TC32 cells (AID 1347089); note: nearly all actives have a fitted effect of over 60% in size; note: potency is the fitted concentration of half-maximal effect
How it was run: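 In the primary qHTS, MIPE compounds were tested at 11 concentrations (0.78 nM to 46 µM) and NPC compounds at 8 (0.59 nM to 46 µM) on TC32 cells for 48 h. CellTiter-Glo luminescence gave viability.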

O=C(O)CCn1c2c(c3ccccc31)C[C@H](NS(=O)(=O)c1ccc(F)cc1)CC2
inactive: outcome [1] | Potency [2] | Potency [3] | Potency [4] | Potency [5] | Potency [6] | Potency [7] | Potency [8] | Potency [9]

CC(C)C[C@H](NC(=O)[C@H](CCc1ccccc1)NC(=O)CN1CCOCC1)C(=O)N[C@@H](Cc1ccccc1)C(=O)N[C@@H](CC(C)C)C(=O)[C@@]1(C)CO1
active: Potency [10] 37.2 nM | IC50 (viability decrease) [11] 2.3 nM | Potency [12] 26.4 nM | Potency [3] 118 nM | Potency [5] 66.8 nM and 29.6 nM | Potency [6] 10.6 nM and 18.7 nM | Potency [7] 6 nM and 5.9 nM | Potency [8] 174 nM and 306 nM | Potency [9] 53.1 nM and 29.6 nM

CC1=CC(=O)c2ccccc2C1=O
inactive: outcome [1] | Potency [2] | Potency [3] | Potency [4] | Potency [8]
active: Potency [5] 23.5 µM | Potency [6] 13.3 µM and 14.8 µM | Potency [7] 21.1 µM and 148 nM

CCN1CCCC1CNC(=O)c1cc(S(N)(=O)=O)ccc1OC (stereo not drawn)
inactive: outcome [1] | Potency [2] | Potency [13] | Potency [14] | Potency [15] | Potency [3] | outcome [16] | outcome [17] | outcome [18] | outcome [19] | Potency [20] | Potency [4] | Potency [5] | Potency [6] | Potency [7] | Potency [8] | Potency [9]

COc1nc(N)nc2c1ncn2[C@@H]1O[C@H](CO)[C@@H](O)[C@@H]1O
inactive: outcome [1] | Potency [2] | Potency [3] | Potency [4] | Potency [5] | Potency [6] | Potency [7] | Potency [8] | Potency [9]

CC(C)OC(=O)C(C(=O)OC(C)C)=C1SC=CS1
inactive: outcome [1] | Potency [2] | Potency [3] | Potency [5] | Potency [6] | Potency [7] | Potency [8] | Potency [9]

Cc1cc(NS(=O)(=O)c2ccc(N)cc2)no1
inactive: outcome [1] | Potency [3] | Potency [20] | Potency [4] | Potency [5] | Potency [6] | Potency [8] | Potency [9]

Cc1noc(NS(=O)(=O)c2ccc(N)cc2)c1C
inactive: outcome [1] | Potency [3] | Potency [20] | Potency [4] | Potency [5] | Potency [6] | Potency [7] | Potency [8]

CC(C)OC(=O)OCOP(=O)(CO[C@H](C)Cn1cnc2c(N)ncnc21)OCOC(=O)OC(C)C
inactive: outcome [1] | Potency [2] | Potency [3] | Potency [4] | Potency [5] | Potency [6] | Potency [8] | Potency [9]
active: Potency [7] 11.8 µM and 15 µM

CNNCc1ccc(C(=O)NC(C)C)cc1
inactive: outcome [1] | Potency [2] | Potency [3] | Potency [20] | Potency [4] | Potency [5] | Potency [6] | Potency [7] | Potency [8]

COc1cc(NS(=O)(=O)c2ccc(N)cc2)nc(OC)n1
inactive: outcome [1] | Potency [2] | Potency [3] | Potency [4] | Potency [5] | Potency [6] | Potency [7] | Potency [8]

CNS(=O)(=O)CCc1ccc2[nH]cc(C3CCN(C)CC3)c2c1
inactive: outcome [1] | Potency [3] | outcome [16] | outcome [17] | outcome [18] | Potency [20] | Potency [4]

CN1CCN(c2c(F)cc3c(=O)c(C(=O)O)cn4c3c2OCN4C)CC1
inactive: outcome [1] | Potency [2] | Potency [3] | Potency [20] | Potency [4] | Potency [5] | Potency [6] | Potency [7] | Potency [8] | Potency [9]

Nc1nc(F)nc2c1ncn2[C@@H]1O[C@H](CO)[C@@H](O)[C@@H]1O
inactive: outcome [1]
inactive and 2.09 µM (active): Potency [3]
active: Potency [20] 18.7 µM and 2.62 µM | Potency [5] 0.935 µM | Potency [6] 743 nM | Potency [7] 33.5 nM and 332 nM | Potency [8] 863 nM
inactive and 662 nM (active): Potency [2]

O=C(O)CSCC(=O)NC1CCSC1=O (stereo not drawn)
inactive: outcome [1] | Potency [2] | Potency [3] | Potency [20] | Potency [4] | Potency [5] | Potency [6] | Potency [7] | Potency [8] | Potency [9]

CCn1cc(C(=O)O)c(=O)c2cc(F)c(N3CCNCC3)cc21
inactive: outcome [1] | Potency [2] | Potency [3] | Potency [20] | Potency [5] | Potency [6] | Potency [7] | Potency [8] | Potency [9]

Cc1ccnc2c1NC(=O)c1cccnc1N2C1CC1
inactive: outcome [1] | Potency [2] | Potency [3] | Potency [20] | Potency [5] | Potency [6] | Potency [8]

Cn1c(=O)c2c(ncn2CC(O)CO)n(C)c1=O (stereo not drawn)
inactive: outcome [1] | Potency [2] | Potency [3] | Potency [20] | Potency [4] | Potency [5] | Potency [6] | Potency [7] | Potency [8] | Potency [9]

O=C(O)c1cn(C2CC2)c2cc(N3CCNCC3)c(F)cc2c1=O
inactive: outcome [1] | Potency [2] | Potency [3] | Potency [20] | Potency [4] | Potency [5] | Potency [6] | Potency [7] | Potency [8] | Potency [9]

CCN(CC)CCn1c(=O)c(Cc2ccc(OC)cc2)nc2ccccc21
inactive: Potency [10] | IC50 (viability decrease) [11] | outcome [1] | Potency [14] | Potency [3] | outcome [16] | outcome [18] | outcome [19] | Potency [20] | Potency [4] | Potency [5] | Potency [6] | Potency [7] | Potency [8] | Potency [9]
